HT1080-NT tox: kills 2HG-producing HT-1080-NT fibrosarcoma cells | HT-1080-NT fibrosarcoma viability, CellTiter-Glo ATP luminescence, 48 h | Potency, µM (doses to about 46.1 µM), inactives show at the highest dose activity, negative = less viability, usual class: cytotoxic | 360,000 tested, 1.6% active;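 also: NT is the 2HG producing partner of a matched IDH1 knockdown line; potency is read from the fitted curve at half-maximal effect; 0% = DMSO-treated cells and -100% = media-only wells without cells; nearly all actives have a fitted effect of over 55% in size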
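Viability of the 2HG-overproducing fibrosarcoma line after 48 hours of compound exposure at 37 degrees C was determined by luminescence with CellTiter-Glo, and concentration-effect curves were then fitted and categorized.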
DT40 TDP1 no CPT: qHTS for Inhibitors of human tyrosyl-DNA phosphodiesterase 1 (TDP1): qHTS in cells in absence of CPT. DT40 Tdp1-/- hTDP1 cells, no CPT, ATP luminescence, 48 h. 420,000 tested, 15% active. Potency, µM (top dose mostly 46.2 µM), without a hit: top-dose activity change, negative = growth inhibition, actives largely listed as inhibitors; also: potency is read from the fitted curve at half-maximal effect; nearly all actives have a fitted effect of over 55% in size
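Readout: luminescence from CellTiter-Glo after 30 min in the dark at RT. Cells: DT40 Tdp1-/- with stable hTDP1, 400/well. Exposure: compounds alone, ≥48 hr, 37 °C.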
TDP1 cell CPT: growth inhibition of DT40 Tdp1-/-;hTDP1 cells with camptothecin (screen for TDP1 inhibitors); chicken DT40 Tdp1-/-;hTDP1 cells + 20 nM CPT, ATP luminescence, 48 h; Potency, µM (series often up to 46.2 µM), for inactives: at the top dose activity change, negative = growth inhibition, usual class: inhibitors; 420,000 tested, 12% active; AID 686979; also: potency is read from the fitted curve at half-maximal effect; nearly all actives have a fitted effect of over 55% in size
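Cell growth measured by CellTiter-Glo luminescence after a minimum 48 h, 37 C compound exposure with 20 nM CPT in Tdp1-knockout DT40 cells stably expressing hTDP1, seeded 400/well; qHTS titration format.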
HT1080 IDH1KD tx: toxicity to HT-1080 IDH1 knockdown cells (counter line); HT-1080 IDH1 knockdown viability, ATP luminescence, 48 h; Potency, µM (doses to about 46.1 µM), inactives show at the top dose activity, negative = toxicity, most hits filed as cytotoxic; 360,000 tested, 2% active; AID 686971;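 also: potency is read from the fitted curve at half-maximal effect; 0% = DMSO wells and -100% = cell-free medium wells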
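CellTiter-Glo luminescence after 48 h compound exposure at 37 degrees C of IDH1-knockdown HT-1080 cells in 5% FBS RPMI. %Activity scaled between DMSO wells and cell-free media wells, with curves fitted and assigned curve classes.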
IL1B secr inh: blocks inflammasome-driven IL-1 beta release; THP-1 LPS/ATP IL-1B secretion, AlphaLISA, 16 h; active compounds read low; activity change, % at 57.5 µM; 360,000 tested, 4.7% active; in the data active = activity change below about -50%; inconclusive = mostly about -30% to -49%
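Secreted IL-1B measured by AlphaLISA bead assay after 16 h compound exposure of THP-1 cells; compounds (final up to 57.5 uM) added 1 h before LPS (250 ng/mL) and ATP (1.25 mM) stimulation; lower signal means less secretion.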
* marks the source's active call; other numbers are inactive results; u = inconclusive; x = not tested or not shown; [ ] = another dose, or the depositor's remark. This is a sample that favours compounds with a hit; in the whole collection about 19% have one here. Unless noted, calls follow the shape of the dose curve; as a rule, active = well fitted curve in the direction sought with a large enough effect; inconclusive = small, poorly fitted or top-dose-only effect, or another doubt; inactive = no such curve, though single readings can be large; an effect the other way counts as inactive or inconclusive. Unless noted, % is scaled to controls: 0 for no effect and ±100 for the full control effect.

SMILES	HT1080-NT tox	DT40 TDP1 no CPT	TDP1 cell CPT	HT1080 IDH1KD tx	IL1B secr inh
Cc1ccc(/C=N/NC(=O)Cc2ccc(Cl)cc2)c(O)c1	u	21µM*	16µM*	18µM*	65
CCN1/C(=C\C(=S)Nc2ccccc2)Sc2ccccc21	15µM*	3.3µM*	3.7µM*	9.2µM*	-97*
COc1ccccc1C1CN(Cc2cnn(C)c2)Cc2ccccc2O1 (configuration not stated)	x	-23%	16%[9.04 µM]	x	x
COc1cc(NC(=O)Cc2ccccc2)cc(OC)c1	10%	u	7%	-6%	-15
CN(C)CCCN(C(=O)c1ccc(S(=O)(=O)N2CCCC2)cc1)c1nc2ccc(Br)cc2s1	21µM*	21µM*	23µM*	23µM*	-52*
COC(=O)c1ccc(C(NC(=O)OCc2ccccc2)/C(F)=C/[C@@H](C)C(=O)NCc2ccc(OC)c(OC)c2)cc1 (some centres not stated)	u	u	23µM*	u	-9
COc1ccc(Nc2ncc3c(n2)CCN(Cc2ccccc2C)C3)c(OC)c1	x	10µM*	u	x	x
CCOc1ccc(-c2nnc3ccc(SCC(=O)Nc4nc5ccccc5s4)nn23)cc1	-2%	18µM*	u	-5%	15
COC(=O)C(CC(C)C)NC(=O)/C=C/c1ccc(Cl)cc1 (configuration not stated)	-15%	-8%	13%	-7%	8
CC1Cc2ccccc2N1c1ncnc(N)c1[N+](=O)[O-] (configuration not stated)	-11%	1.5µM*	4.1µM*	6%	-92*
N#Cc1ccc(C23CC4(C2)[C@H](CN(Cc2ccc(C(F)(F)F)cc2)[C@@H]4c2ccccc2)C3c2ccc(C(F)(F)F)cc2)cc1 (some centres not stated)	-20%	21µM*	u	-2%	13
Cc1ccc([N+](=O)[O-])cc1-c1[nH]c(-c2ccc(O)c(O)c2)nc1-c1ccccc1	-9%	16µM*	16µM*	-25%	3
O=C(NC(=S)Nc1ccc(S(=O)(=O)Nc2ccccc2)cc1)C1CC1	7%	-5%	7%	8%	1
NC(=S)N/N=C/c1c[nH]c2ccc(OCc3ccccc3)cc12	-13%	u	u	-21%	-14
Cn1c(=O)n(C)c2cc(NC(=O)CCl)ccc21	u	12µM*	10µM*	u	-91*
O=C(N/N=C/c1cccs1)C(O)c1ccccc1 (configuration not stated)	3%	-27%	6%	1%	-3
Cc1cccc(-c2nnn3c2nc(NCCc2ccc(S(N)(=O)=O)cc2)c2ccccc23)c1	-5%	16µM*	15µM*	-14%	-9
O=S(=O)(NCc1cn2ccccc2n1)c1cccs1	5%	8%	0%	4%	4
COC(=O)[C@]1(Cc2ccccc2)N[C@H](c2ccc(-c3ccc(F)cc3)cc2)[C@@H]2C(=O)N(C)C(=O)[C@@H]21	-1%	16µM*	18µM*	-5%	u
Cc1cc(Cl)c2oc(C(=O)N3CCN(c4ccncc4)CC3)c(C)c2c1	12µM*	13µM*	21µM*	12µM*	-88*
CN(CC(=O)Nc1cccc(F)c1)C(=O)C1CC(=O)N(Cc2ccco2)C1 (configuration not stated)	2%	-19%	-1%	9%	16
O=C(Nc1ccccc1)Nc1nc(-c2ccc(Cl)cc2)cs1	19%	u	u	u	-16
O=C(NCCc1ccc(Cl)cc1)c1cc(S(=O)(=O)N2CCCC2)ccc1F	-7%	16µM*	26µM*	-17%	-5
CN(C)C(=O)CCc1ccc2c3c([nH]c2c1)[C@]1(CCC2CCCC2)[C@@H](C(=O)N2CCOCC2)C[C@H](CC(=O)NCCC2=CCCCC2)C(=O)N1CC3	-22%	23µM*	23µM*	u	21
CCCOc1ccc2oc(=O)c3c(c2c1)CCCN3C(=O)CN1CCN(c2ncccn2)CC1	13%	u	18µM*	18%	6
SMILES	HT1080-NT tox	DT40 TDP1 no CPT	TDP1 cell CPT	HT1080 IDH1KD tx	IL1B secr inh
COc1ncc2nc(-c3cccs3)c(=O)n(-c3ccccc3)c2n1	x	-3%	9%	x	x
CCc1cc[n+](C2=C([O-])c3ccccc3C(=O)/C2=N\S(=O)(=O)c2cccs2)cc1	18µM*	5.2µM*	2.3µM*	18µM*	-86*
O=C1/C(=C/c2ccc(O)c(O)c2)SC(=S)N1Nc1ccccc1	u	u	u	u	-62*
COc1ccc(CCNC(=O)COc2ccccc2[N+](=O)[O-])cc1OC	2%	-21%	5%	18%	34
Oc1cccc(C2c3[nH]c4ccccc4c3CCN2Cc2ccc3c(c2)CCO3)c1 (configuration not stated)	21µM*	21µM*	u	23µM*	-93*
COc1ccccc1CN1CC2(CCN(C(=O)c3cccc(F)c3)CC2)C1	x	-8%	6%	x	x
Cc1noc(C)c1S(=O)(=O)N(C)C[C@H]1OCc2cnnn2CCCC(=O)N([C@@H](C)CO)C[C@H]1C	5%	-18%	9%	9%	-18
CCOCCn1c(CN2CCc3ccccc3C2)nc2c1c(=O)n(C)c(=O)n2C	13%	10µM*	23µM*	11%	61
COc1ccc(CN2CCn3ncc(C(=O)Nc4cccc(C)c4)c3C2=O)cc1	-3%	u	u	-4%[9.24 µM]	-6
CC1(C)CC2CC(C)(CN2S(=O)(=O)c2ccc(C(=O)Nc3ccc(S(=O)(=O)N4CCOCC4)cc3)cc2)C1 (configuration not stated)	u	5.2µM*	3.7µM*	u	37
O=C(COC(=O)c1n[nH]c2ccccc12)Nc1ccccc1	-1%	-8%	8%	24%	-11
O=c1ccc(-c2ccccc2)nn1Cc1c(F)cccc1Cl	x	u	18µM*	x	x
CN(C)C(=O)c1cc(CNCc2ccc(C(F)(F)F)cc2)cc(NC(=O)c2ccccn2)c1	x	-24%	8%	x	x
CCOC(=O)C1(CCOc2ccccc2)CCN(CC2CC2)CC1	-2%	-10%	8%	0%	-5
O=[N+]([O-])c1cccc2c3c([nH]c12)CCCC3	-19%	-25%	2%	-18%	13
O=C(NC(=S)NNC(=O)c1ccccc1O)c1ccc([N+](=O)[O-])cc1	-7%	15µM*	26µM*	-9%	-22
O=C(NC(Cc1c[nH]c2ccccc12)C(=O)Nc1ccc(OC(F)(F)F)cc1)c1cccs1 (configuration not stated)	u	u	u	21µM*	-68*

Screening data from PubChem BioAssay.
